Experiments:
Assay in all cases: DAPPL (digital affinity profiling via proximity ligation, sequencing); 10 mM Tris-HCl pH 7.5, 50 mM NaCl, 1 mM DTT, 4% glycerol, room temperature, 30 min; GST-TFs on glutathione beads, 16-mer random dsDNA library, 0.1% formaldehyde crosslink after washing; high values mean tight binding
Settings in all cases: protein: recombinant; tags: N-terminal GST; dsDNA, one strand shown
[1] = molecular target: T1, FLI1 (Homo sapiens, UniProt Q01543 1-452)
T1 sequence: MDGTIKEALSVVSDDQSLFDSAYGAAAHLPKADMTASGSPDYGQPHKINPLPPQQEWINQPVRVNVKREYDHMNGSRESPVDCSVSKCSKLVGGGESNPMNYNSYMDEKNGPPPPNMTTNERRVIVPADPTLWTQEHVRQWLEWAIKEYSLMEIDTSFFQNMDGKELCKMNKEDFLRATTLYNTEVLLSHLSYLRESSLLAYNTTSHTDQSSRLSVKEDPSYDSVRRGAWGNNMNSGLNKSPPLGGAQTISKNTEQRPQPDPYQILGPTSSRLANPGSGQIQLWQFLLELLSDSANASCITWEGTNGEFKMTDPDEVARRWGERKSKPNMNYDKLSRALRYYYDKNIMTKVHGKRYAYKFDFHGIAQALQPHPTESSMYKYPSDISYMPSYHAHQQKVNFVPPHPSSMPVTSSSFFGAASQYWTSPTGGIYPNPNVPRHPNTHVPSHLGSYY
Summary of the method: (§1)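 After expression in yeast as GST fusions, human transcription factors were bound to glutathione beads, DNA-barcoded and mixed with a tag-only sample. The pools were incubated with 200 nmole of a 16-mer random double-stranded DNA library in Tris/NaCl/DTT/glycerol buffer (30 min, room temperature), washed and crosslinked with 0.1% formaldehyde. Proximity ligation with BsaI/T4 ligase ran for 1 h at 37 °C, before PCR amplification and sequencing on an Illumina NextSeq500. Binding signal is a hexamer's read frequency for a factor divided by its frequency for the tag-only sample.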

[2] = molecular target: T2, ELK1 (Homo sapiens, UniProt P19419 1-428)
T2 sequence: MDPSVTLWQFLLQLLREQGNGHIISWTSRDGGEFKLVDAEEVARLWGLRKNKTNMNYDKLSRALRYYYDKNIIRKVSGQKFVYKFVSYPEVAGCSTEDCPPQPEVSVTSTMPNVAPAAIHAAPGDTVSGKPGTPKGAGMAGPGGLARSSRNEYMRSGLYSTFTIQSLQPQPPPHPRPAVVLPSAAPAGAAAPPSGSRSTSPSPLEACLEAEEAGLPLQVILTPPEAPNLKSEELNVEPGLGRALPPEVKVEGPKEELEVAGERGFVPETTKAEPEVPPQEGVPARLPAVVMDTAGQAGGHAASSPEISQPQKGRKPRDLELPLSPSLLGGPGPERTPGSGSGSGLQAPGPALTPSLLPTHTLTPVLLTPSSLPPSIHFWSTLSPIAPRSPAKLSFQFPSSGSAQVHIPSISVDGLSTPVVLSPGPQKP
Summary of the method: as §1

[3] = molecular target: T3, GABPA (Homo sapiens, UniProt Q06546 1-454)
T3 sequence: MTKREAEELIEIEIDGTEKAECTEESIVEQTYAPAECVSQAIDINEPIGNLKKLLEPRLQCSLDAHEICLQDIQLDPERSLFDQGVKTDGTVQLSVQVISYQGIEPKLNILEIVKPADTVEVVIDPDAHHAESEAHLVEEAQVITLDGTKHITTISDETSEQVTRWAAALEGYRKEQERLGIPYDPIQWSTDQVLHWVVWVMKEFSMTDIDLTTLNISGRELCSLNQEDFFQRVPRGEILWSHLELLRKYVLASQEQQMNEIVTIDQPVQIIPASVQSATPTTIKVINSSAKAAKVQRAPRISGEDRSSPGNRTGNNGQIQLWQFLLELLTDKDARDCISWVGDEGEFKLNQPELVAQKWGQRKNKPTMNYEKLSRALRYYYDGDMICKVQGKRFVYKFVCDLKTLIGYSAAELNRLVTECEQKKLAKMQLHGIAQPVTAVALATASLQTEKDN
Summary of the method: as §1

[4] = molecular target: T4, ERG (Homo sapiens, UniProt P11308 1-479)
T4 sequence: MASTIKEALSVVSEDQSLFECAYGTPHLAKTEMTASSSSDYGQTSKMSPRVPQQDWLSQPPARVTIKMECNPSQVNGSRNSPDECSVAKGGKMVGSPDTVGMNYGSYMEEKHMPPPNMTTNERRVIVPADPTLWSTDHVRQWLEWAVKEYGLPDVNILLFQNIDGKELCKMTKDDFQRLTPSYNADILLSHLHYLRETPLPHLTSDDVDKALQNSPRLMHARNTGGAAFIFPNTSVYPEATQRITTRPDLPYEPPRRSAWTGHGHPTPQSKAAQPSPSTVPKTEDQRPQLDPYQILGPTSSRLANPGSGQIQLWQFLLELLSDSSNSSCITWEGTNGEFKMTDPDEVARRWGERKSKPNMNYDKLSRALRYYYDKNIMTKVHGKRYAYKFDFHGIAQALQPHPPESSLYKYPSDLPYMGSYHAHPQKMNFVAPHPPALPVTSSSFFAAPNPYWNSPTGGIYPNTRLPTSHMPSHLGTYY
Summary of the method: as §1

[5] = molecular target: ELF1 (Homo sapiens, UniProt P32519 1-619)
Summary of the method: as §1

[6] = molecular target: T5, EHF (Homo sapiens, UniProt Q9NZC4 1-300)
T5 sequence: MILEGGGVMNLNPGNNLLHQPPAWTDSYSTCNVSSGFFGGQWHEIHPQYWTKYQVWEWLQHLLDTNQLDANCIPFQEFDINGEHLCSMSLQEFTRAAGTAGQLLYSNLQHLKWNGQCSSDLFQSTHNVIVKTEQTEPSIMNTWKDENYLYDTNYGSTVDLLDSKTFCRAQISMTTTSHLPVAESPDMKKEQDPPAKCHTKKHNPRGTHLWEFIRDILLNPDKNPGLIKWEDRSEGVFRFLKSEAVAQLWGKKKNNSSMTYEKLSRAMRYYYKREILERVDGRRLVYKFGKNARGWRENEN
Summary of the method: as §1

[7] = molecular target: SPI1 (Homo sapiens, UniProt P17947 1-270)
Summary of the method: as §1

[8] = molecular target: T6, ELK3 (Homo sapiens, UniProt P41970 1-407)
T6 sequence: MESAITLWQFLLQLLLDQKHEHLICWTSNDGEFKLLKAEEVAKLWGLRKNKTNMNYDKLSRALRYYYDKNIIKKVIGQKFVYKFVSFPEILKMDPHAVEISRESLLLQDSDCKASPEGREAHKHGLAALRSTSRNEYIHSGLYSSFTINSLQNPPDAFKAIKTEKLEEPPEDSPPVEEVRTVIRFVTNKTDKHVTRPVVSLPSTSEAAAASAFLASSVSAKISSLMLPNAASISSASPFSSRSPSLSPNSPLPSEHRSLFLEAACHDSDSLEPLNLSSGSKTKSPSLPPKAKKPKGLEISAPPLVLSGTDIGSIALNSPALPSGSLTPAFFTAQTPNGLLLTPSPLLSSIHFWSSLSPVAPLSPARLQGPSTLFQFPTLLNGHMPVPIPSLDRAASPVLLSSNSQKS
Summary of the method: as §1

[9] = molecular target: T7, FEV (Homo sapiens, UniProt Q99581 1-238)
T7 sequence: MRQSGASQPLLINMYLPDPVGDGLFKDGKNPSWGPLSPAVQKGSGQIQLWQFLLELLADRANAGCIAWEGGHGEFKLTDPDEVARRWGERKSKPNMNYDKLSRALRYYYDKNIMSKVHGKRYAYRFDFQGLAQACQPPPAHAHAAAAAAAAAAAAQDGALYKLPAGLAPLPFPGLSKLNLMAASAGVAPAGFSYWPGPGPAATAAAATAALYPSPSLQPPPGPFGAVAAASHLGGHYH
Summary of the method: as §1

[10] = molecular target: ETV5 (Homo sapiens, UniProt P41161 1-510)
Summary of the method: as §1

[11] = molecular target: T8, SPIC (Homo sapiens, UniProt Q8N5J4 1-248)
T8 sequence: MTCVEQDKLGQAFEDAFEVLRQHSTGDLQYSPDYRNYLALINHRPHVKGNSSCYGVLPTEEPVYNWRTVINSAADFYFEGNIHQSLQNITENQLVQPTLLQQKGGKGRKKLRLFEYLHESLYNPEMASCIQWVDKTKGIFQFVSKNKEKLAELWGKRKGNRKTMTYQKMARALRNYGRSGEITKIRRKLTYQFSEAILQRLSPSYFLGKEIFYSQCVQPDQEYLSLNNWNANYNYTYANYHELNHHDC
Summary of the method: as §1

[12] = molecular target: ELF4 (Homo sapiens, UniProt Q99607 1-663)
Summary of the method: as §1

[13] = molecular target: T9, ELK4 (Homo sapiens, UniProt P28324-2 1-405)
T9 sequence: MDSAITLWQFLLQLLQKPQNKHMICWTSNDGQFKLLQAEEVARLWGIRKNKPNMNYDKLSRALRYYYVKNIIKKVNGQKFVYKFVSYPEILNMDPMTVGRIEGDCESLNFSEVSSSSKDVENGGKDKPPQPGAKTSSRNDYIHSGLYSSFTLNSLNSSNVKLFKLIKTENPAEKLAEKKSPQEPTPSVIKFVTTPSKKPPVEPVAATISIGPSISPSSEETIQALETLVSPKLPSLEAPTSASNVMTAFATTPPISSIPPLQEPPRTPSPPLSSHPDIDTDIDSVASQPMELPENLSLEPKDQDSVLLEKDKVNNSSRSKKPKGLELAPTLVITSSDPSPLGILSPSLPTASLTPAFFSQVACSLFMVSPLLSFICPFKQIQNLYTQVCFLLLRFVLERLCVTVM
Summary of the method: as §1

[14] = molecular target: T10, ETV2 (Homo sapiens, UniProt O00321 1-342)
T10 sequence: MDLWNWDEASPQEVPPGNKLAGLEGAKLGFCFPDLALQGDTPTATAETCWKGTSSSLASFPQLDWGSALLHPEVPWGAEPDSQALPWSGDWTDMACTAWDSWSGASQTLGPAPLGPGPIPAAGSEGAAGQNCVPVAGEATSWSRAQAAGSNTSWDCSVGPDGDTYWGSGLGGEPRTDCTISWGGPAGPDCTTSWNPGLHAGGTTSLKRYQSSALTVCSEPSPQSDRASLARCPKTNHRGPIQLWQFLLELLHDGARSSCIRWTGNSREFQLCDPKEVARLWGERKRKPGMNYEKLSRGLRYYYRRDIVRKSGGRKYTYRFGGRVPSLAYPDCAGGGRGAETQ
Summary of the method: as §1

[15] = molecular target: T11, ELF3 (Homo sapiens, UniProt P78545 1-371)
T11 sequence: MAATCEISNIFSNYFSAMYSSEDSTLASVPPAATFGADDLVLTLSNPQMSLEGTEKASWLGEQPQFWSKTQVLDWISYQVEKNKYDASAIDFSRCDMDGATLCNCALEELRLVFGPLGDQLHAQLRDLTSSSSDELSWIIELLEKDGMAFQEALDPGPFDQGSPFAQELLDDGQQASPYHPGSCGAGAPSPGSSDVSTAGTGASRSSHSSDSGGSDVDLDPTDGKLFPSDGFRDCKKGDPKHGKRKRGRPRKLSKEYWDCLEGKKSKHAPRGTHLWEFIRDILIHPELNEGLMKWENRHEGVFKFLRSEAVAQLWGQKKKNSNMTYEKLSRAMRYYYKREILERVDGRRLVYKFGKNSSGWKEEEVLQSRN
Summary of the method: as §1

[16] = molecular target: ETV1 (Homo sapiens, UniProt P50549 1-477)
Summary of the method: as §1

[17] = molecular target: SPIB (Homo sapiens, UniProt Q01892 1-262)
Summary of the method: as §1

ETV5, sequence (P41161 whole entry): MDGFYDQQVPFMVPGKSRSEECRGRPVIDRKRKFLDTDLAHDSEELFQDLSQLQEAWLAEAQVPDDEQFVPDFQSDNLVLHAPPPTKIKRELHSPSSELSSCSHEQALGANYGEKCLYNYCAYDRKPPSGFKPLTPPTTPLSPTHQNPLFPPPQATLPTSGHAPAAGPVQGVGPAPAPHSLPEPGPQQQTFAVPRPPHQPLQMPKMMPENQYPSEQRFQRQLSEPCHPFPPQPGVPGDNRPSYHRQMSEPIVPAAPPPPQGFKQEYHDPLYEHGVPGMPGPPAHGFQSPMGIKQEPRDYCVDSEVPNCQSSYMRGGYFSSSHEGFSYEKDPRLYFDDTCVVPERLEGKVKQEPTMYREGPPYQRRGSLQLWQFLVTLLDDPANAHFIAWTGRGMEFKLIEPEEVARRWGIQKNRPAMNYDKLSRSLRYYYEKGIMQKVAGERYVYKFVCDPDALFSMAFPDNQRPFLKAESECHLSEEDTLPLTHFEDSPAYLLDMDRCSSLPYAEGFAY
ELF4, sequence (Q99607 whole entry): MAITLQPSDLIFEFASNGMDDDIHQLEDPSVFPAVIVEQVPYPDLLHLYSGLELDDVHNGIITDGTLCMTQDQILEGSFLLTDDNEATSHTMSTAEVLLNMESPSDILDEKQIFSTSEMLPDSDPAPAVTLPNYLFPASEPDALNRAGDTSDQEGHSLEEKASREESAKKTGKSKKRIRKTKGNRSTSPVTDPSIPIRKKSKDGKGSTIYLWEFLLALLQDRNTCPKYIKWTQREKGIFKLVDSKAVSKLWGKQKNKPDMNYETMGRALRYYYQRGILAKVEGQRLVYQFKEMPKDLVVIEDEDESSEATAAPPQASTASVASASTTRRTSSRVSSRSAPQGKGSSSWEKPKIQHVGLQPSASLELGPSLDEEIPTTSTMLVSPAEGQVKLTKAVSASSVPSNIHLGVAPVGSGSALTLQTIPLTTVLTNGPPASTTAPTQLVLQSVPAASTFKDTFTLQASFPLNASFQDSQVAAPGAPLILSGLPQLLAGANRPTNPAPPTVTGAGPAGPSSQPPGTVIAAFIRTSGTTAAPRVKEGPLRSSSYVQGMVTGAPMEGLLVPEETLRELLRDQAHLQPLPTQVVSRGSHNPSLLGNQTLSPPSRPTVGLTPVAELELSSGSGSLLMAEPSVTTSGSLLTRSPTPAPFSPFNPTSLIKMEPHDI
ELF1, sequence (P32519 whole entry): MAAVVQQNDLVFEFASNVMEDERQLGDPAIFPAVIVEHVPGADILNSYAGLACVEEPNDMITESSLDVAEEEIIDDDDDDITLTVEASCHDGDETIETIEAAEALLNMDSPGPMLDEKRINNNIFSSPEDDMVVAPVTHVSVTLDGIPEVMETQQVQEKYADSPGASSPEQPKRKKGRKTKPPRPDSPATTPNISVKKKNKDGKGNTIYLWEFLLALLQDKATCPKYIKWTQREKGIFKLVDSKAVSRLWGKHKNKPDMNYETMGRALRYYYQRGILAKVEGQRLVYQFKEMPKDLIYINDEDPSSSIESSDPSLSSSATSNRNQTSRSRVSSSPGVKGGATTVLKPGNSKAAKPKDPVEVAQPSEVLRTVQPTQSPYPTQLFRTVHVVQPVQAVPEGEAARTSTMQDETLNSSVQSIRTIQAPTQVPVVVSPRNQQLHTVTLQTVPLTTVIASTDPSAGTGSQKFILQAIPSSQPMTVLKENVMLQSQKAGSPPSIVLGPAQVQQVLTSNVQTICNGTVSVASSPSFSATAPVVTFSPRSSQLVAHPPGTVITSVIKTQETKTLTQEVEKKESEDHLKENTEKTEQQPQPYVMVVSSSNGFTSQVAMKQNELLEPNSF
ETV1, sequence (P50549 whole entry): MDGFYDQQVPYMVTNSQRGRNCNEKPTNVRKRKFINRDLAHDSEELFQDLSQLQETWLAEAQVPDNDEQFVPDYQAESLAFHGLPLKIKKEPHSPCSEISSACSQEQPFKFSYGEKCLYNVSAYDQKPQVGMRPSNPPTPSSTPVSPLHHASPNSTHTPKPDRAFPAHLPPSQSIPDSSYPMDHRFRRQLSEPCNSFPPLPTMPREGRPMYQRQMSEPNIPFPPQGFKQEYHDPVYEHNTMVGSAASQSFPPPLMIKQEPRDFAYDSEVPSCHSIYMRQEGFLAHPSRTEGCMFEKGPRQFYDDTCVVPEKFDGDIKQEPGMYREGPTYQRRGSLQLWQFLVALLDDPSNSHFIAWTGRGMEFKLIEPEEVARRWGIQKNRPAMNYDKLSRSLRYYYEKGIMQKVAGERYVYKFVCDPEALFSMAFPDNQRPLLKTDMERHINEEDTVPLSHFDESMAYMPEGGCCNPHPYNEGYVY
SPIB, sequence (Q01892 whole entry): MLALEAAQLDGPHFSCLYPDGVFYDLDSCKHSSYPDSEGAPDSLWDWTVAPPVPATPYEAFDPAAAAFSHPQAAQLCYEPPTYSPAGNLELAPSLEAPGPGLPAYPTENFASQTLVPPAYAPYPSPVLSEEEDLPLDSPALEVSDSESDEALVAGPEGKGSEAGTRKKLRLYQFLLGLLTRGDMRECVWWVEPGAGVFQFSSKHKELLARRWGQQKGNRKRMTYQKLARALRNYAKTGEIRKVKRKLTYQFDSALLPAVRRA

| Sequence | binding signal [1] | binding signal [2] | binding signal [3] | binding signal [4] | binding signal [5] | binding signal [6] | binding signal [7] | binding signal [8] | binding signal [9] | binding signal [10] | binding signal [11] | binding signal [12] | binding signal [13] | binding signal [14] | binding signal [15] | binding signal [16] | binding signal [17] |
| --- | --- | --- | --- | --- | --- | --- | --- | --- | --- | --- | --- | --- | --- | --- | --- | --- | --- |
| GCCCCC | 1.06 fold enrichment (6-mer frequency, TF over GST control) | 1.02 fold enrichment (6-mer frequency, TF over GST control) | 1.15 fold enrichment (6-mer frequency, TF over GST control) | 1.03 fold enrichment (6-mer frequency, TF over GST control) | 1.15 fold enrichment (6-mer frequency, TF over GST control) | 1.13 fold enrichment (6-mer frequency, TF over GST control) | 1.12 fold enrichment (6-mer frequency, TF over GST control) | 1.06 fold enrichment (6-mer frequency, TF over GST control) | 1.13 fold enrichment (6-mer frequency, TF over GST control) | 1.06 fold enrichment (6-mer frequency, TF over GST control) | 1.26 fold enrichment (6-mer frequency, TF over GST control) | 1.11 fold enrichment (6-mer frequency, TF over GST control) | 1.18 fold enrichment (6-mer frequency, TF over GST control) | 1.23 fold enrichment (6-mer frequency, TF over GST control) | 1.2 fold enrichment (6-mer frequency, TF over GST control) | 1.1 fold enrichment (6-mer frequency, TF over GST control) | – |
| GTCCAT | 1.22 fold enrichment (6-mer frequency, TF over GST control) | 1.07 fold enrichment (6-mer frequency, TF over GST control) | – | 1.14 fold enrichment (6-mer frequency, TF over GST control) | 1.1 fold enrichment (6-mer frequency, TF over GST control) | 1.13 fold enrichment (6-mer frequency, TF over GST control) | 1.08 fold enrichment (6-mer frequency, TF over GST control) | 1.2 fold enrichment (6-mer frequency, TF over GST control) | 1.03 fold enrichment (6-mer frequency, TF over GST control) | 1.17 fold enrichment (6-mer frequency, TF over GST control) | 1.17 fold enrichment (6-mer frequency, TF over GST control) | 1.1 fold enrichment (6-mer frequency, TF over GST control) | 1.18 fold enrichment (6-mer frequency, TF over GST control) | 1.04 fold enrichment (6-mer frequency, TF over GST control) | 1.11 fold enrichment (6-mer frequency, TF over GST control) | 1.18 fold enrichment (6-mer frequency, TF over GST control) | 1.07 fold enrichment (6-mer frequency, TF over GST control) |

Source: PMC7862700, “An all-to-all approach to the identification of sequence-specific readers for epigenetic DNA modifications on cytosine”
